Measured values reported in PubChem BioAssay (EPA / NIEHS).
Several values for one entry are separate records, joined by “and”; a condition that tells them apart may be missing. Equal values may be shown once. Results filed as inconclusive are left out. A structure can be active in one record and inactive in another. Activity calls are given as the source filed them. The calls were made as follows: active = hit-call score of the fitted dose curve at least 0.9, where 1 is the maximum; inconclusive = response in the unintended direction; inactive = score below 0.9.

Columns and labels:
[1] = TOX21_p53_BLA_p4_viability: Viability Assessment in the Tox21 HCT-116 p53 Agonism Beta-lactamase Assay, Phase 4 (AID 2283597);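 also: hits lower the luminescence signal meaning cytotoxicity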
Outline: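 HCT116 p53-bla cells (4000/well) rested 5 h at 37C, then received compounds in DMSO (217-fold dilution) for 16 h at 37C, 5% CO2. CellTiter-Glo was added after the CCF4-AM read, and luminescence was read after 30 min at room temperature.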

[2] = target: Cellular tumor antigen p53 (Homo sapiens) (UniProt P04637); test: TOX21_p53_BLA_p5_ratio: Tox21 HCT-116 p53 Agonism Beta-lactamase Assay, Ratio, Phase 5 (AID 2283599)
Sequence of Cellular tumor antigen p53 (Homo sapiens) (P04637 whole entry, looked up): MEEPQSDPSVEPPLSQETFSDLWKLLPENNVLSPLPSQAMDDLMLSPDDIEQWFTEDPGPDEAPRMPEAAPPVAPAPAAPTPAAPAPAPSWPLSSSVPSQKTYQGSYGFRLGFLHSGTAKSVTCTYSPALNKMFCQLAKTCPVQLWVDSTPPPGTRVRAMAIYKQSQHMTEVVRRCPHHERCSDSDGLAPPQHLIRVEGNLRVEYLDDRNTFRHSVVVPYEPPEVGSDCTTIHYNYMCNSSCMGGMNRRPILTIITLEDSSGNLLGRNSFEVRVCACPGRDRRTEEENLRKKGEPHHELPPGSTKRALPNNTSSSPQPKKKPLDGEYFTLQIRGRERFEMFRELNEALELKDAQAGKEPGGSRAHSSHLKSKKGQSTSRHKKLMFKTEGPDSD
Outline: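 HCT-116 cells carrying a p53-inducible beta-lactamase reporter were seeded at 4000 cells/well and dosed after 5 h with compound in DMSO (217-fold dilution). After 16 h at 37C, CCF4-AM substrate was added for 2 h, and the 460/530 nm emission ratio was scored as gain-of-signal versus DMSO.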

[3] = TOX21_p53_BLA_p5_viability: Viability Assessment in the Tox21 HCT-116 p53 Agonism Beta-lactamase Assay, Phase 5 (AID 2283600)
Outline: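 Cells were plated at 4000/well, rested 5 h at 37C, then given compounds in DMSO (217-fold dilution) for 16 h at 37C, 5% CO2. Following the CCF4-AM beta-lactamase read, CellTiter-Glo was added and luminescence was read after 30 min at room temperature.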

[4] = target: Cellular tumor antigen p53 (Homo sapiens) (UniProt P04637); test: TOX21_p53_BLA_p4_ratio: Tox21 HCT-116 p53 Agonism Beta-lactamase Assay, Ratio, Phase 4 (AID 2283601)
Outline: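 HCT116 cells carrying an inducible beta-lactamase reporter were plated at 4000 cells/well, rested 5 h, then exposed to compounds in DMSO (217-fold dilution) for 16 h at 37C. CCF4-AM substrate was loaded 2 h at room temperature; 460/530 nm emission ratio scored gain-of-signal versus DMSO.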

[5] = Tanguay_ZF_120hpf_MORT_legacy: (Legacy) Oregon State University Tanguay Lab 120 Hour Post-fertilization zebrafish Assay for Mortality (AID 2283633);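 as to AC50: fitted as increase in binary mortality versus DMSO negative control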
Outline: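 Dechorionated Tropical 5D wild-type zebrafish embryos, one per well from 6 hpf, were statically exposed at 28C in the dark until 120 hpf (0.64% DMSO final). Mortality was scored as present/absent by brightfield microscopy, fitted positively versus DMSO.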

[6] = Tanguay_ZF_120hpf_YSE_legacy: (Legacy) Oregon State University Tanguay Lab 120 Hour Post-fertilization zebrafish Assay for Yolk Sac Edema (AID 2283634);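 as to AC50: actives raise the incidence of yolk sac edema above the DMSO baseline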
Outline: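 Tropical 5D wild-type embryos, dechorionated with pronase at 4 hpf, were exposed singly from 6 hpf to 120 hpf under static, sealed, dark conditions at 28C with 0.64% DMSO final. Yolk sac edema was scored present/absent by brightfield microscopy.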

[7] = Tanguay_ZF_120hpf_EYE_legacy: (Legacy) Oregon State University Tanguay Lab 120 Hour Post-fertilization zebrafish Assay for Eye Malformation (AID 2283636);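 also: binary presence or absence of eye malformation scored by brightfield in 120 hpf larvae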
Outline: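 Dechorionated wild-type Tropical 5D zebrafish embryos were exposed statically from 6 hpf, one per well, to 120 hpf at 28C in sealed, foil-covered plates with 0.64% DMSO. Eye malformation was scored present/absent by brightfield microscopy against DMSO controls.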

[8] = Tanguay_ZF_120hpf_SNOU_legacy: (Legacy) Oregon State University Tanguay Lab 120 Hour Post-fertilization zebrafish Assay for Snout Malformation (AID 2283637)
Outline: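 Tropical 5D wild-type zebrafish embryos, dechorionated with pronase at 4 hpf, were exposed singly from 6 hpf to 120 hpf statically at 28C in 0.64% DMSO. Snout malformation was scored present/absent by brightfield microscopy, fitted against DMSO.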

[9] = Tanguay_ZF_120hpf_JAW_legacy: (Legacy) Oregon State University Tanguay Lab 120 Hour Post-fertilization zebrafish Assay for Jaw Malformation (AID 2283638);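 as to AC50: active means more embryos with jaw malformation than DMSO controls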
Outline: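 Tropical 5D wild-type embryos, dechorionated with pronase at 4 hpf, were placed singly per well at 6 hpf and statically exposed at 28C until 120 hpf (0.64% DMSO final). Jaw malformation scored as present/absent by brightfield microscopy at 120 hpf, analyzed relative to DMSO.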

[10] = Tanguay_ZF_120hpf_AXIS_legacy: (Legacy) Oregon State University Tanguay Lab 120 Hour Post-fertilization zebrafish Assay for Body Axis Malformation (AID 2283635);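 as to AC50: potency for an increased fraction of larvae scored with body axis malformation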
Outline: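 Tropical 5D wild-type zebrafish embryos, dechorionated with pronase at 4 hpf, were placed singly in wells at 6 hpf and exposed statically to test chemical (0.64% DMSO final) at 28C until 120 hpf, then scored by brightfield for body axis defects.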

Measured: AC50

Oc1ccc(C(c2ccc(O)cc2)(C(F)(F)F)C(F)(F)F)cc1
inactive: [2] | [3]
active: [1] 63.7 µM and 71.3 µM | [2] 72.8 µM | [3] 72.3 µM | [4] 57.3 µM and 69.7 µM | [5] 33 µM | [6] 57.4 µM | [7] 53.9 µM | [8] 53.8 µM | [9] 54.7 µM

C[C@]12CCC(=O)C=C1CC[C@@H]1[C@@H]2CC[C@@]2(C)[C@H]1CC[C@]2(C)O
inactive: [1] | [2] | [3] | [4] | [5] | [6] | [9]
active: [2] 47.1 µM | [4] 48.6 µM

C[C@]12CCC(=O)C=C1CC[C@@H]1[C@@H]2CC[C@]2(C)C(=O)CC[C@@H]12
active: [6] 36.2 µM | [10] 40.2 µM | [7] 45.5 µM | [8] 37.7 µM | [9] 38.3 µM
inactive: [1] | [2] | [3] | [4] | [5]

CCOP(=S)(OCC)SCSC(C)(C)C
inactive: [4] | [5] | [6] | [7] | [8]

O=C(NC(=O)c1cc(F)c(F)cc1Cl)Nc1cc(F)ccc1N1CCC(C(=O)O)CC1
not listed: [2] | [3]
inactive: all other assays above

Cc1ccccc1CO[C@@H]1C[C@@]2(C(C)C)CC[C@]1(C)O2
inactive: [6] | [7] | [8] | [9]

Oc1ccc(Cl)cc1Cl
not listed: [6] | [10]
inactive: all other assays above

CCCN(CCC)N=O
not listed: [3] | [10]
inactive: all other assays above

CCNc1nc(NC(C)C)nc(SC)n1
inactive: [5] | [6] | [7] | [8] | [9]

CC1=C2C[C@H]3[C@@H](CC=C4C[C@@H](O)CC[C@@]43C)[C@@H]2CC[C@]12O[C@@H]1C[C@H](C)CN[C@H]1[C@H]2C
active: [6] 17.2 µM | [8] 21 µM | [9] 25.9 µM
not listed: [1] | [10]
inactive: all other assays above

CCC(=O)O[C@H]1CC[C@H]2[C@@H]3CCC4=CC(=O)CC[C@]4(C)[C@H]3CC[C@]12C
not listed: [1] | [4] | [10]
inactive: all other assays above

O=S(=O)(O)C(F)(F)C(F)(F)C(F)(F)C(F)(F)F
not listed: [6] | [10]
inactive: all other assays above

ClC(Cl)=C(c1ccc(Cl)cc1)c1ccc(Cl)cc1
not listed: [10]
inactive: all other assays above

Clc1ccc(C(Cl)(Cl)Cl)cc1
not listed: [1] | [3] | [8]
inactive: all other assays above

Cc1cc2c3c(c1)C(c1ccccc1)=N[C@@H](NC(=O)c1ccncc1)C(=O)N3CC2
not listed: [1] | [2] | [3]
inactive: all other assays above

N#Cc1ccc(N(CC(N)=O)CC(F)(F)F)cc1C(F)(F)F
not listed: [4] | [10]
inactive: all other assays above

C=CC(N)=O
not listed: [1] | [10]
inactive: all other assays above

c1ccc(-c2ccccc2)cc1
not listed: [1] | [8]
inactive: all other assays above

CCSC(=O)N(CC)C1CCCCC1
inactive: [5] | [6] | [10] | [8] | [9]

CCOCCOC(C)=O
not listed: [5] | [7]
inactive: all other assays above

O=S(=O)(O)C(F)(F)C(F)(F)C(F)(F)C(F)(F)C(F)(F)C(F)(F)F
not listed: [3] | [4] | [10]
inactive: all other assays above

CCCCCCOC(=O)c1ccccc1C(=O)OCCCCCC
not listed: [1] | [10]
inactive: all other assays above

Clc1ccc(Cl)cc1
not listed: [10]
inactive: all other assays above

CN(C)c1nc(=O)n(C2CCCCC2)c(=O)n1C
inactive: [5] | [6] | [7] | [8]

C1CC2OC2CC1C1CO1 (stereo not given)
not listed: [2] | [6] | [10]
inactive: all other assays above

Cc1cccc(C)c1N
not listed: [3] | [9] | [10]
inactive: all other assays above

CCC(C)(CC)c1cc(NC(=O)c2c(OC)cccc2OC)on1
inactive: [5] | [6] | [7] | [8] | [9]

Cc1cc(O)ccc1Cl
not listed: [6]
inactive: all other assays above

Cc1ccccc1[N+](=O)[O-]
not listed: [5] | [10]
inactive: all other assays above

O=C(O)C(F)(F)C(F)(F)C(F)(F)C(F)(F)C(F)(F)F
not listed: [1] | [3] | [10]
inactive: all other assays above

CC#Cc1cc(C)nc(Nc2ccccc2)n1
not listed: [2] | [10]
inactive: all other assays above

COc1ccc(O)c(C(C)(C)C)c1
active: [4] 86.1 µM
inactive: [1] | [2] | [4] | [5] | [6] | [7] | [8] | [9]

O=C(O)C(F)(F)C(F)(F)C(F)(F)C(F)(F)C(F)(F)C(F)(F)C(F)(F)C(F)(F)C(F)(F)F
not listed: [7] | [10]
inactive: all other assays above

CCCCCCCCOC(=O)c1ccccc1C(=O)OCCCCCCCC
not listed: [1] | [10]
inactive: all other assays above

Cc1ccccc1O
not listed: [3] | [10]
inactive: all other assays above

Nn1cnnc1
not listed: [2] | [3] | [10]
inactive: all other assays above
